Screen size: about 360,000 compounds; about 740 (0.21%) were called active. Roughly 2% stayed inconclusive and do not appear here. Calls follow the shape of the dose curve; as a rule, active = well fitted inhibition curve with a large enough effect; inconclusive = small, poorly fitted or top-dose-only effect; inactive = no such curve, though single readings can be large or run the other way. The list comes from a sample in which actives are over-represented; it also holds similar structures and randomly drawn compounds. A call without a number means that no potency is given here.
Potency is read from the fitted curve at half-maximal effect.

The experiment relates to Plasmodium falciparum AMA1 (3D7) - RON2 peptide interaction. Kind of experiment: qHTS for Inhibitors of AMA1-RON; Towards Development of Antimalarial Drug Lead: Primary Screen. Also: nearly all actives have a fitted effect of over 45% in size. The note with it: AlphaScreen AMA1-biotinylated RON2 peptide binding; series mostly up to 58.2 µM. From the text:
Plasmodium, the causative agent of malaria, is one of the world's deadliest parasitic diseases. Currently there is no vaccine available and there is widespread resistance to common anti-malarial drugs. This warrants novel, alternative approaches for developing improved therapy. During infection, one such essential interaction is between two parasite proteins, the apical membrane antigen1 (AMA1) that is translocated onto the merozoite surface and the rhoptry neck protein 2 (RON2), which is transferred to the red blood cells (RBC) membrane during invasion (Besteiro et.al., 2009). Recently, the Miller lab has shown that the interaction between AMA1 and RON2 is essential for junction formation of the parasite with the host cell (Srinivasan et.al., 2011). The binding of the RON2 peptide to the hydrophobic pocket in AMA triggers the formation of the moving junction which provides a firm anchor for the parasite to pull itself into the RBC using its actin-myosin motor; an irreversible step that commits the parasite for invasion. Only one AMA1 and RON2 genes exists in Plasmodium and there are no alternate pathways. Moreover, the region corresponding to RON2 peptide is conserved in all P. falciparum isolates for which sequences are available. The key residues in the AMA1 hydrophobic pocket that binds RON2 are also conserved and indicate a functional constraint governing this essential step in invasion since a short RON2 peptide (RON2L) corresponding to the binding region on AMA1 is sufficient to compete with the native RON2 protein and inhibits invasion (Tonkin et.al, 2011). Therefore, developing small molecule inhibitors of this interaction offers a promising target opening a new arena for anti-malarial therapeutics drug design.
In collaboration with the Miller lab, a quantitative High Throughput Screen using the AlphScreen technology was developed using a recombinant his-tagged AMA1 and a biotinylated RON2 peptide. This fluorescent screen was assayed against the NIH Molecular Libraries Small Molecule Repository (MLSMR). Inhibition of this protein-protein interaction is the desired outcome of this assay. However, due the limitations of this AlphaScreen assay, a large number of artifacts were observed. An AlphaScreen counterscreen was run to identify the true inhibitors, triage compound activity, and weed out false positives.
NIH Chemical Genomics Center [NCGC]
NIH Molecular Libraries Probe Centers Network [MLPCN]
Assay Submitter (PI): Louis Miller, National Institute of Allergy and Infectious Disease (NIAID)
Two microliters of his-tagged AMA1 3D7 allele protein (final concentration 25 nM) was dispensed into a 1,536-well assay plate. Small molecules and positive control peptides were pin-transferred (23 nL or 46 nL) via Kalypsys pin-tool equipped with a 1,536-pin array, resulting in final compound and peptide concentration ranges of 91.5 nM - 57.2 µM, and 15.6 nM - 2.00 µM, respectively. Unlabeled RON2 peptide or R1 peptide ([…]) that specifically binds the 3D7 AMA1 was used as a positive control that inhibited the binding of RON2L to AMA1. After 15 minutes incubation, 1 uL of biotinylated RON2 peptide (final concentration 25 nM) or buffer were dispensed and the assay plate was incubated for an additional 30 minutes at room temperature and protected from light. This was followed by an addition of 1 uL mixture of donor and acceptor beads (10 ug/mL final concentrations for each). The plates were incubated for 30 min at room temperature and read using the EnVision(R) plate reader (PerkinElmer). Maximum inhibition response was normalized to the positive control signal while no inhibition response was normalized to the DMSO treated wells.
Background: qHTS replaces the single test concentration by a dilution series.
For `CC(=O)c1ccc(NC(=O)C(C)NCc2ccc(Cl)cc2)cc1` (centres undefined), the Potency result was “inactive”. Consider `COCCNC(=O)Nc1ccc2nc(-c3ccco3)c(-c3ccco3)nc2c1`, for which the Potency was 7.08 µM (active).

Take `O=C(Nn1cnnc1)c1cc(Cl)ccc1Cl`: the Potency result is “inactive”. The figure for `O=c1ccc2c(-c3ccccc3S(=O)(=O)O)c3ccc(O)c(O)c3oc-2c1O` is 5.01 µM (active).

In the case of `COC(=O)c1c(NC(=O)C(=O)N2CCCCC2)sc2c1CC(C)(C)OC2`, the Potency entry is “inactive”. The entry for `CC(C)(C)c1nnc(N/N=C/c2ccc(O)cc2)n(N)c1=O` is “inactive”; for `COCCNC(=O)C1CCCN(Cc2ccccc2Cl)CC1` (centres undefined) it is “inactive”. `CN(C)c1ccc(Nc2c3c4c(cccc4n(C)c2=O)C(=O)c2ccccc2-3)cc1`: the Potency was 4.47 µM (active).

Turning to `CC1=C(C(=O)Nc2ccccc2)C(c2cccs2)C(C#N)=C(SCC#N)N1` (centres undefined), the Potency result was “inactive”. The entry for `CC1=C(C(=O)Nc2ccc(Cl)cc2)C(c2ccco2)NC(=O)N1` (centres undefined) is “inactive”. The entry for `Cc1ccc(-c2nn(C(C)(C)C)c3ncnc(N)c23)cc1` is “inactive”; for `CN(C)/C=C(/C(=O)c1ccc(Cl)c(Cl)c1)c1nnnn1-c1ccccc1` it is “inactive”. `Cc1c(C)c2c(OCC(=O)N[C@@H](C(=O)O)c3ccccc3)cc3c(c2oc1=O)CCC(C)(C)O3`: the Potency entry is “inactive”. With `CCc1ccc(C2C(C#N)=C(N)N(N3CCOCC3)C3=C2C(=O)CC(C)(C)C3)s1` (centres undefined), the Potency entry is “inactive”. With `CCOC(=O)N1CCN(C(=O)COCc2cc(-c3ccc4c(c3)OCO4)on2)CC1`, the Potency result was “inactive”. In the case of `CCOc1cc(C(=O)N(Cc2ccccc2)c2ccc(C)cc2)ccc1OCC(=O)N1CCOCC1`, the Potency entry was “inactive”. In the case of `O=C(c1ccc(Br)o1)N(c1ccccn1)C1CCCCC1`, the Potency result was “inactive”.

As to `CN(C)c1ccc(CSc2ccccc2)cc1`, the Potency was 8.91 µM (active). The entry for `CCCCN1C(=O)CCC(C(=O)O)C1c1ccc(OC)cc1` (centres undefined) is “inactive”; for `Cc1ccc(C2=C/C(=C\c3cccnc3)C(=O)O2)cc1` it is “inactive”. In the case of `N#Cc1cccc(CSc2nnc(CCCO)n2-c2ccccc2)c1` it was “inactive”; in that of `CCn1cc(/C=C2/SC(=S)NC2=O)c(C)n1`, “inactive”. In the case of `COc1ccccc1/C=N/N1CCN(Cc2ccccc2Cl)CC1` it was 15.8 µM (active). Turning to `Cc1cc(NC(=O)CSc2nnc(-c3ccc(Cl)s3)o2)no1`, the Potency is 2.24 µM (active).

Take `O=C(CSc1nnc(-c2ccncc2)o1)Nc1cccc(Cl)c1`: the Potency result was “inactive”. The entry for `CCCCN(C(=O)CSCc1ccc(C)cc1)c1c(N)n(Cc2ccccc2)c(=O)[nH]c1=O` is “inactive”; for `CCOc1ccccc1NC(=O)Cn1ncc2ccc([N+](=O)[O-])cc21` it is “inactive”; for `Cc1occc1-c1nnc(SCC(=O)NC2CCCCC2)o1` it is “inactive”. In the case of `COc1ccc(C(CNC(=O)c2ccc(OCc3cscn3)cc2)N2CCCC2)cc1` (centres undefined) it was “inactive”; in that of `O=S1(=O)CCN(Cc2ccccc2Cl)CC1`, “inactive”.

Turning to `CN(/C(=N/S(=O)(=O)c1cccs1)c1ccccc1)c1ccc(O)cc1`, the Potency result is “inactive”. As to `CC(=O)Nc1nc(C)c(Cc2ccccc2)c(=O)[nH]1`, the Potency result is “inactive”. In the case of `COc1ccc(CNC(=O)c2ccc(NS(=O)(=O)c3ccc4[nH]c(=O)[nH]c4c3)cc2)cc1OC` it was “inactive”; in that of `CCCCCOC(=O)C1=C(C)Nc2nnnn2C1c1ccc(OC)c(OC)c1OC` (centres undefined), “inactive”; in that of `O=C(Nc1cccnc1Oc1ncnc2cc(Cl)ccc12)c1ccc(F)cc1`, “inactive”. In the case of `COc1ccc(C(C#N)=C2C=CC(=NO)c3ccccc32)cc1` it was 12.6 µM (active); in that of `COc1ccc(/C(N)=N/OC(=O)Oc2ccccc2)cc1`, “inactive”. Take `c1ccc(CSc2nnc(-c3ccco3)c(-c3ccco3)n2)cc1`: the Potency is 31.6 µM (active). As for `CCCCN=C1N/C(=C\c2ccco2)C(=O)N1c1ccccc1`, the Potency entry is “inactive”. Consider `O=C1CC(=O)Nc2cc(S(=O)(=O)N3CCN(c4cccc(C(F)(F)F)c4)CC3)ccc2N1`, for which the Potency entry was “inactive”.

`CCC(C)C(=O)Nc1ccccc1N1CCN(c2ccc(F)cc2)CC1` (centres undefined): the Potency result is “inactive”.

Consider `COc1cccc(N(C(=O)c2snc(C(N)=O)c2N)C(C(=O)NCC2CCCO2)c2c[nH]c3ccccc23)c1` (centres undefined), for which the Potency entry is “inactive”. The entry for `O=C(Nc1ccc(CSc2ccccc2)cc1)c1ccc(CN2CCOCC2)cc1` is “inactive”; for `CCOC(=O)c1ccccc1NC(=O)COC(=O)C(Cc1c[nH]c2ccccc12)NC(C)=O` (centres undefined) it is “inactive”; for `CC1(C)O[C@@H]2[C@H](O1)[C@@H](COS(=O)(=O)O)O[C@H]2n1ccc(=O)[nH]c1=O` it is “inactive”. In the case of `COc1cc(Cl)c(C)cc1NC(=O)CSc1nnc(CN2CCCC2)o1` it was “inactive”; in that of `Cc1cc(NC(=O)CCS(=O)(=O)c2ccc(F)cc2)no1`, “inactive”. Take `Cc1cccc(CSc2nc3c(c(=O)n2C)SCC3)c1`: the Potency entry is “inactive”.

As for `COC(=O)c1ccc(NC(=O)CSc2nnc(C3CC3)n2C)cc1`, the Potency result is “inactive”. With `O=C(Nc1ccccc1-c1nnn(CC(=O)N2CCCc3ccccc32)n1)c1cccc(Cl)c1`, the Potency result is “inactive”. `Cc1ccc(CN2CCN(/N=C/c3ccco3)CC2)c(C)c1`: the Potency result is “inactive”. In the case of `O=C1/C(=C\c2cccnc2)CN(Cc2ccccc2)C/C1=C\c1cccnc1` it was “inactive”; in that of `COc1ccc(-c2nc3c(s2)CCc2onc(-c4ccc(Br)cc4)c2-3)cc1`, “inactive”; in that of `CCOC(=O)CC(SP1(=S)OCC2(CCCCO2)C(C2CCCCO2)O1)C(=O)OCC` (centres undefined), “inactive”.

For `CC1(C)Cc2c(sc(NC(=O)C(=O)NCC3CCCO3)c2C(=O)O)CO1` (centres undefined), the Potency result is “inactive”. In the case of `CC(c1ccco1)N(C(=O)COc1ccccc1[N+](=O)[O-])c1ccccn1` (centres undefined) it was “inactive”. With `COc1ccc(C2CC(c3ccc(Cl)cc3Cl)Nc3nc(N)nn32)cc1OC` (centres undefined), the Potency entry is “inactive”. The entry for `CC1(C)C(c2ccccc2)=NC(c2cccnc2)=[N+]1[O-]` is “inactive”; for `Cc1ccc(C2CC(c3cccc(Br)c3)n3nc(N)nc3N2)cc1` (centres undefined) it is “inactive”; for `Cc1cc(NC(=O)CSc2nnnn2-c2ccc(F)cc2)no1` it is “inactive”. In the case of `C#CCOCCOCCOCCNc1nc(N2CCN(C(=O)C([C@@H](C)CC)n3cc(C(N)COC(=O)C(F)(F)F)nn3)CC2)nc(N2CCN(C(=O)[C@H](Cc3ccc(O)cc3)n3cc(C(N)[C@H](C)CC)nn3)CC2)n1` (some centres undefined) it was “inactive”; in that of `C=CCc1cccc2cc(C(=O)Nc3ccc(NC(C)=O)cc3)c(=O)oc12`, “inactive”. In the case of `COC(=O)c1ccc2ccccc2c1OC1OC(CO)C(O)C(O)C1NC(C)=O` (centres undefined), the Potency result is “inactive”. In the case of `Cc1cccc(C)c1NC(=O)CN1C(=O)C(C)Oc2ccccc21` (centres undefined) it was “inactive”.

For the origin of these results see PubChem BioAssay AID720542 (National Center for Advancing Translational Sciences (NCATS), 2013).
